Assay results published in PubChem BioAssay (Tox21).
Records with an inconclusive call do not appear. Calls of active or inactive are those of the source. Calls come from the whole dose curve; as a rule, active = well fitted curve in the direction sought with a large enough effect in the repeat runs; inconclusive = weak or mixed curves; inactive = no such curve, though single readings can be large; an effect the other way counts as inactive or inconclusive.

What was measured:
[1] = A CellTox Green Cytotoxicity Assay to monitor cytotoxicity in HEK293 cells - 40 hour (AID 1224871); note: nearly all actives have a fitted effect of over 45% in size
Method in brief: (§1)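 Fluorescence from a DNA-binding dye excluded by viable cells was measured repeatedly in the same HEK293 wells (600 cells/well) during continuous compound exposure at 37 C. Each assay gives one read point: 0, 8, 16, 24, 32 or 40 h.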

[2] = qHTS RealTime-Glo MT Cell Viability Assay in HEK293 cells - 16 hour (AID 1224872); note: top concentration of the series differs between compounds; nearly all actives have a fitted effect of over 50% in size
Method in brief: (§2)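 Nonlytic real-time viability readout: viable cells convert prosubstrate to NanoLuc substrate, giving luminescence proportional to live cell number. HEK293, 600 cells/well, compound added after 5 h, continuous culture at 37 C.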

[3] = qHTS RealTime-Glo MT Cell Viability Assay in HepG2 cells - 8 hour (AID 1224873); note: nearly all actives have a fitted effect of over 55% in size
Method in brief: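 Real-time viability: cells seeded at 600 per well together with NanoLuc and cell-permeant prosubstrate, compounds added after 5 h incubation. Luminescence tracked at 0, 8, 16, 24, 32 and 40 h of exposure.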

[4] = qHTS RealTime-Glo MT Cell Viability Assay in HEK293 cells - 40 hour (AID 1224874); conditions: RealTime-Glo luminescence; max response: hits give low values; note: nearly all actives have a fitted effect of over 50% in size
Method in brief: (§3)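 Luminescence, which tracks viable cell number through reduction of the prosubstrate to a NanoLuc substrate, was read over continuous 37 C culture. Cells (600/well) were premixed with reagent and rested 5 h before 23 nL of compound in DMSO was pinned.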

[5] = A CellTox Green Cytotoxicity Assay to monitor cytotoxicity in HepG2 cells - 16 hour (AID 1224876); note: nearly all actives have a fitted effect of over 45% in size
Method in brief: (§4)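 Real-time cytotoxicity: fluorescence of a cell-impermeant cyanine dye binding DNA of dead HepG2 cells, measured repeatedly (0–40 h) during compound exposure at 37 C. Cells seeded 600/well with reagent, dosed after 5 h.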

[6] = qHTS RealTime-Glo MT Cell Viability Assay in HepG2 cells - 32 hour (AID 1224877); note: nearly all actives have a fitted effect of over 55% in size
Method in brief: (§5)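 Luminescence read-out: viable HepG2 cells reduce a prosubstrate to a NanoLuc substrate, giving a signal proportional to live cell number. Reads taken at 0, 8, 16, 24, 32 and 40 h of compound exposure at 37 C.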

[7] = A CellTox Green Cytotoxicity Assay to monitor cytotoxicity in HepG2 cells - 24 hour (AID 1224878); note: nearly all actives have a fitted effect of over 45% in size
Method in brief: as §4

[8] = A CellTox Green Cytotoxicity Assay to monitor cytotoxicity in HepG2 cells - 40 hour (AID 1224879); note: nearly all actives have a fitted effect of over 40% in size
Method in brief: as §4

[9] = qHTS RealTime-Glo MT Cell Viability Assay in HEK293 cells - 0 hour (AID 1224880); note: top concentration of the series differs between compounds; nearly all actives have a fitted effect of over 45% in size
Method in brief: as §3

[10] = A CellTox Green Cytotoxicity Assay to monitor cytotoxicity in HepG2 cells - 0 hour (AID 1224882); note: nearly all actives have a fitted effect of over 35% in size
Method in brief: as §4

[11] = A CellTox Green Cytotoxicity Assay to monitor cytotoxicity in HepG2 cells - 32 hour (AID 1224883); note: nearly all actives have a fitted effect of over 50% in size
Method in brief: as §4

[12] = A CellTox Green Cytotoxicity Assay to monitor cytotoxicity in HEK293 cells - 8 hour (AID 1224884); note: nearly all actives have a fitted effect of over 35% in size
Method in brief: as §1

[13] = qHTS RealTime-Glo MT Cell Viability Assay in HepG2 cells - 16 hour (AID 1224885); note: nearly all actives have a fitted effect of over 50% in size
Method in brief: as §5

[14] = qHTS RealTime-Glo MT Cell Viability Assay in HEK293 cells - 24 hour (AID 1224886)
Method in brief: as §2

[15] = qHTS RealTime-Glo MT Cell Viability Assay in HEK293 cells - 8 hour (AID 1224887)
Method in brief: as §3

[16] = A CellTox Green Cytotoxicity Assay to monitor cytotoxicity in HEK293 cells - 16 hour (AID 1224888); note: nearly all actives have a fitted effect of over 35% in size
Method in brief: as §1

[17] = qHTS RealTime-Glo MT Cell Viability Assay in HepG2 cells - 0 hour (AID 1224889); note: nearly all actives have a fitted effect of over 50% in size
Method in brief: as §5

[18] = A CellTox Green Cytotoxicity Assay to monitor cytotoxicity in HepG2 cells - 8 hour (AID 1224890); note: nearly all actives have a fitted effect of over 45% in size
Method in brief: as §4

[19] = A CellTox Green Cytotoxicity Assay to monitor cytotoxicity in HEK293 cells - 32 hour (AID 1224881); note: nearly all actives have a fitted effect of over 40% in size
Method in brief: as §1

[20] = A CellTox Green Cytotoxicity Assay to monitor cytotoxicity in HEK293 cells - 24 hour (AID 1224875)
Method in brief: as §1
% is set by controls: 0 for no effect and ±100 for the full control effect.

C[C@@H](N)C(=O)O
inactive: Potency [1] | Potency [2] | outcome [3] | max response [4] 1.04% | Potency [5] | Potency [6] | Potency [7] | Potency [8] | outcome [9] | Potency [10] | Potency [11] | Potency [12] | outcome [13] | Potency [14] | Potency [15] | Potency [16] | Potency [17] | Potency [18]

O=c1[nH]c(=O)n([C@H]2C[C@H](O)[C@@H](CO)O2)cc1C(F)(F)F
inactive: Potency [1] | Potency [2] | outcome [3] | max response [4] -15% | Potency [5] | Potency [6] | Potency [7] | outcome [9] | Potency [19] | Potency [10] | Potency [11] | Potency [12] | outcome [13] | Potency [14] | Potency [15] | Potency [16] | Potency [17] | Potency [18]

O=Cc1ccc(F)c(Br)c1
inactive: Potency [1] | Potency [2] | outcome [3] | max response [4] 3.83% | Potency [5] | Potency [6] | Potency [7] | outcome [9] | Potency [10] | Potency [11] | Potency [12] | outcome [13] | Potency [14] | Potency [15] | Potency [17] | Potency [18]

CN1CCC[C@@H]1Cc1c[nH]c2ccc(CCS(=O)(=O)c3ccccc3)cc12
inactive: Potency [1] | Potency [2] | outcome [3] | max response [4] 3.35% | Potency [20] | Potency [5] | Potency [7] | Potency [8] | outcome [9] | Potency [19] | Potency [11] | Potency [12] | outcome [13] | Potency [14] | Potency [15] | Potency [16] | Potency [17] | Potency [18]

C[C@@H]1CN(c2c(F)c(F)c3c(=O)c(C(=O)O)cn(C4CC4)c3c2F)C[C@H](C)N1
inactive: cytotoxicity increase [1] -4.55% [at 15.8 µM] | activity change, negative = cytotoxicity [2] 0.662% [at 15.8 µM] | viability change, negative = cytotoxic [3] -4.32% [at 15.8 µM] | max response [4] 10.3% | activity change [20] 0.295% [at 15.8 µM, hits give high values] | cytotoxicity increase [5] -10.9% [at 15.8 µM] | cytotoxicity [7] -13.2% [at 15.8 µM] | cytotoxicity increase [8] -9.16% [at 15.8 µM] | activity change, negative = cytotoxicity [9] 0.0765% [at 15.8 µM] | cytotoxicity increase [19] -0.134% [at 15.8 µM] | cytotoxicity [10] -1.92% [at 15.8 µM] | cytotoxicity increase [11] -14.8% [at 15.8 µM] | cytotoxicity increase [12] -0.256% [at 15.8 µM] | activity change, negative = cytotoxic [13] -2.02% [at 15.8 µM] | activity change, negative = cytotoxicity [14] 9.9% [at 15.8 µM] | activity change, negative = cytotoxicity [15] 0.326% [at 15.8 µM] | activity change, negative = cytotoxicity [17] -0.832% [at 15.8 µM] | cytotoxicity increase [18] -9.96% [at 15.8 µM]

C=CCCC=C
inactive: Potency [1] | Potency [2] | outcome [3] | max response [4] 4.67% | Potency [20] | Potency [5] | Potency [7] | outcome [9] | Potency [11] | Potency [12] | outcome [13] | Potency [14] | Potency [15] | Potency [17] | Potency [18]

CCOC(=O)[C@H](CCc1ccccc1)N[C@@H](C)C(=O)N1Cc2cc(OC)c(OC)cc2C[C@H]1C(=O)O
inactive: Potency [1] | Potency [2] | outcome [3] | max response [4] 3.96% | Potency [5] | Potency [6] | Potency [7] | Potency [8] | outcome [9] | Potency [11] | Potency [12] | outcome [13] | Potency [14] | Potency [15] | Potency [16] | Potency [17] | Potency [18]

Cc1c[nH]c(=S)[nH]c1=O
inactive: Potency [1] | Potency [2] | outcome [3] | max response [4] 22.1% | Potency [20] | Potency [5] | Potency [7] | outcome [9] | Potency [19] | Potency [11] | Potency [12] | outcome [13] | Potency [14] | Potency [15] | Potency [16] | Potency [17] | Potency [18]
